From PubChem BioAssay AID2391 (Southern Research Specialized Biocontainment Screening …, 2010)
Hit rate of the full screen: of about 310,000 compounds, about 410 (0.13%) were called active. About 2% were inconclusive and are not listed. The rule behind the calls is not given here. The list is a sample of the results. Entries with a potency or affinity are not part of this list.

assay: RSV antiviral activity via CPE protection, HEp-2 cells, primary 10 µM value included (AID 2391); settings: RSV-induced CPE inhibition, at 10 µM, active compounds read high

CPE inhibition, inactive:
COCc1ccc(CN2CCCC(CO)(Cc3ccccc3C)C2)o1 (stereo not given) -0.94%
CCOC(=O)c1cnc(Cc2ccccc2)[nH]c1=O 1.25%
N#Cc1nc(COc2ccccc2Cl)oc1N1CCCC1 40.5%
Cc1c(C(=O)O)oc2ccc3c(c12)C(O)CC(C)(C)O3 (stereo not given) 1.72%
CCc1ccccc1NC(=O)CN(C)C(=O)c1cc(C2CC2)nn1-c1ccccc1 0.49%
CN(CC(=O)Nc1ccccc1Cl)C(=O)c1cc(C2CC2)nn1-c1ccccc1 1.34%
O=C(O)c1cc(C2CC2)nn1-c1ccccc1 -0.32%
CCc1ccccc1NC(=O)CNC(=O)c1cc(C2CC2)nn1-c1ccccc1 -0.83%
CCN(CC(=O)Nc1c(F)cccc1F)C(=O)C1CCN(C(=O)Nc2ccccc2)CC1 0.36%
O=C(NC1CCCC1)C1CC(=O)N(c2ccccc2)C1 (stereo not given) 1.22%
CS(=O)(=O)c1ccc(C(=O)OCC(=O)Nc2cccc(S(=O)(=O)N3CCCC3)c2)cc1 1.77%
O=C(CSc1nccn(-c2ccc(Br)cc2)c1=O)Nc1ccccc1F 0.04%
CSc1nc(Oc2ccc(C)cc2)cc(C(F)(F)F)n1 0.19%
CCNC(=S)N1CCN(c2nc(-c3ccc(F)cc3)cs2)CC1 2.45%
O=C(c1ccc(-c2ccccc2Cl)o1)N1CCN(S(=O)(=O)c2cccs2)CC1 0.24%
CCOC(=O)[C@H]1[C@H]2COc3cc(OC)ccc3[C@@H]2N2C(=O)CN(Cc3ccc(OC)cc3)C(=O)[C@@]12C 2.03%
COc1ccc(NC(=S)NCCN2CCC(C)CC2)cc1Cl -1.89%
CC(C)OCCCNC(=O)c1ccc2c(c1)NC(=O)c1ccccc1S2 3.89%
COc1ccc(C(=O)c2coc3ccc(OC(C)=O)cc23)cc1 4.53%
COc1ccc2occ(C(C)=O)c2c1 0.49%
CN1C=C(C(F)(F)F)C=C/C1=C(\C#N)c1nnc2n1CCCCC2 1.8%
COc1ccc(C2CCCN2C(=O)Nc2ccccc2)cc1OC (stereo not given) 2.18%
COc1ccc(CNC(=O)CCCn2nc(C)n3ccnc3c2=O)cc1 1%
C=Cn1cc[n+](CC(=O)c2cccs2)c1 0.58%
COc1ccc2[nH]cc(C(=O)CN3CCC(C)CC3)c2c1 0.91%
COc1ccc2[nH]cc(C(=O)CN3CCCCC3)c2c1 -0.42%
O=C1CCCN1c1ccc(C(=O)N(Cc2nnc(-c3ccc(Cl)cc3)o2)C2CC2)cc1 1.99%
O=C(c1ccc(Cl)c(S(=O)(=O)N2CCOCC2)c1)N(Cc1nnc(-c2ccccc2Cl)o1)C1CC1 14.6%
CC(C)CCOC(=O)C(C)Sc1n[nH]c(=O)[nH]c1=O (stereo not given) 8.79%
Cc1c(NC(=S)NC(=O)c2ccc(-c3ccc(Cl)cc3)o2)cccc1C(=O)O 53.5%
Cc1cc(O)c(NC(=S)NC(=O)c2ccc(-c3ccc(Cl)cc3)o2)cc1C 11.3%
O=C(O)c1ccc(NC(=S)NC(=O)c2ccc(-c3ccc(Br)cc3)o2)cc1 10.7%
Cc1ccc(NC(=S)NC(=O)c2ccc(-c3ccc(Cl)cc3)o2)c(O)c1 1.42%
O=C(NC(=S)Nc1ccccc1O)c1ccc(-c2ccc(Cl)cc2)o1 -1.25%
COC(=O)c1ccccc1NC(=O)c1ccc(-c2ccc(Br)cc2)o1 4.75%
O=C(N/C(=C/c1cccc([N+](=O)[O-])c1)C(=O)N1CCCCC1)c1ccco1 -0.57%
Cc1ccc(S(=O)(=O)NC(C)(C)CN2CCNCC2)cc1 -0.5%
O=C(CCCCCN1C(=O)c2cccc3cccc(c23)C1=O)N1CCOCC1 2.04%
CCCc1c(NC(=O)Nc2ccc(F)cc2)cnn1-c1ccc(Cl)cc1 4.89%
CCCc1c(C(=O)Nc2ccc(F)cc2)cnn1-c1ccccc1 3.97%
O=C(c1ccco1)N1CCN(c2ccccc2F)CC1 0.67%
CNC(=O)N1c2ccccc2C=Cc2ccccc21 0.96%
CCN(CC)C(=O)N1c2ccccc2Sc2ccccc21 11.5%
Cc1ccc(NC(=O)c2cccs2)cc1NC(=O)c1ccccc1Cl 2.07%
COc1cccc(C(=O)Nc2cc(NC(=O)c3cccs3)ccc2C)c1 10.5%
COc1cc(NC(=S)NC(=O)c2c(OC)cccc2OC)ccc1NC(=O)c1cccs1 2.67%
COc1cc(NC(=S)NC(=O)c2cc(C)cc(C)c2)ccc1NC(=O)c1cccs1 7.54%
CCCCN(C)CCNC(=O)c1cn(C)c(=O)c2c1c1ccccc1n2C 1.07%
COc1ccc(OC)c(C2C(C#N)=C(N)N(N(C)C)C3=C2C(=O)CC(C)(C)C3)c1 (stereo not given) 1.69%
Nc1ccc2nc(SCC(=O)N3CCOCC3)sc2c1 0.05%
CCN(CC)CCNC(=O)c1ccc(NC(=O)Cc2ccccc2F)cc1 -0.24%
COc1ccc(Cl)cc1NC(=O)NCc1cccnc1 2.51%
Nc1nnnn1/N=C/c1ccc(Br)cc1 7.9%
Nc1nnnn1/N=C/c1ccc(F)cc1 1.72%
O=C(COc1ccccc1[N+](=O)[O-])OCCCOC(=O)COc1ccccc1[N+](=O)[O-] 0.68%
CCN1/C(=C2\C(=O)N(C)C(=S)N2c2ccccc2)C=Cc2ccccc21 1.96%
CC1(C)Cc2cccc(OCC(=O)Nc3cccnc3)c2O1 0.28%
CC1(C)Cc2cccc(OCC(=O)Nc3nccs3)c2O1 1.37%
COc1ccc(C)cc1Nc1n[n+](-c2ccccc2)c(-c2cc(OC)c(OC)cc2Br)s1 13.7%
COC(=O)c1cc(NS(=O)(=O)c2ccc(NCc3cccnc3)c([N+](=O)[O-])c2)cc(C(=O)OC)c1 1.44%
